# Measured values from PubChem BioAssay AID602441 (National Center for Advancing Translational Sciences (NCATS), 2012).
# The campaign covered roughly 1,300 compounds. Fewer than 10 were called active. Another 9% or so got no clear call; they are omitted. These entries were drawn from the full list. Unmarked numbers belong to inactive results. Calls come from the whole dose curve; as a rule, active = well fitted curve in the direction sought with a large enough effect; inconclusive = small, poorly fitted or top-dose-only effect, or another doubt; inactive = no such curve, though single readings can be large or run the other way.
# Assay: qHTS for antagonists of the Thyroid Stimulation Hormone Receptor: Hit Validation in Parental Cell Line; for activity change, negative = inhibition: 0% is about no effect
# Conditions: parental HEK293 cells lacking TSHR, counter-screen; series mostly up to 56.9 µM; activity change, negative = inhibition: at the top concentration
# Text: The thyroid-stimulating hormone receptor (TSHR) is a member of the 7 trans-membrane-spanning receptor (7TMR) family of cell surface receptors. TSHR-mediated hyperthyroidism is important in thyroid pathology. The development of small molecule antagonists of TSHR may lead to therapeutic approaches for TSHR-mediated hyperthyroidism caused by constitutively activating mutations or stimulating auto-antibodies associated with Graves' disease. Graves' disease is the leading cause of hyperthyroidism and is caused by autoantibodies that stimulate TSHR (TsAbs) causing thyroid growth and unregulated overproduction of thyroid hormones and existing treatments have liabilities (agranulocytosis). In addition, TSHRs are known to be expressed in multiple extrathyroidal tissues including bone, brain, kidney, testis, fat and cells of the immune system but the role of the TSHR in these tissues is not clear. Therefore, TSHR antagonists/inverse agonists could be used as probes of extrathyroidal TSHR function. Finally, TSHR inverse agonists, which are a subclass of antagonists that inhibit agonist-independent (or basal or constitutive) TSHR signaling, could be used to inhibit TSH-independent signaling in patients with recurrent or metastatic thyroid cancer who are receiving thyroid hormone to suppress TSH.
# In collaboration between scientist from the NCGC and the NIDDK, a miniaturized HTRF high-throughput screen was developed. It's a cell based assay, where an anti cAMP antibody contains a fluorescent cryptate tag (excitation 337 nm; emission 620 nm) and the acceptor is cAMP-d2 (excitation 620 nm; emission 665 nm). When antibody and cAMP-d2 interact and are excited by a 337 nm light, a FRET occurs resulting in emission at 665 nm. The assay is competition between cAMP-d2 and cAMP (from the cell lysate). The homogeneous protocol allows for one step dispense after stimulation that is automation friendly. This is a hit validation assay in a counterscreen using parental HEK 293 cells lines.
# NIH Chemical Genomics Center [NCGC]
# NIH Molecular Libraries Probe Centers Network [MLPCN]
# Assay Provider: Marvin Gershengorn, NIDDK
# An anti cAMP antibody contains a fluorescent cryptate tag (excitation 337 nm; emission 620 nm) and the acceptor is cAMP-d2 (excitation 620 nm; emission 665 nm). When antibody and cAMP-d2 interact and are excited by a 337 nm light, a FRET occurs resulting in emission at 665 nm. The assay is competition between cAMP-d2 and cAMP (from the cell lysate). The homogeneous protocol allows for one step dispense after stimulation that is automation friendly. This assay uses parental HEK-EM 293 cells
# Potency is the fitted concentration of half-maximal effect.
SMILES,"activity change, negative = inhibition [%]",Potency
Cc1noc(C)c1COc1ccccc1C(=O)N(C)Cc1ccc(C(C)(C)C)cc1,-3.32,
COC(=O)c1sc(-c2ccc(Cl)cc2)cc1NC(=O)/C=C/C(=O)O,6.29,
Cc1ccc(C(=O)Nc2nc(-c3ccc(F)cc3)cs2)o1,-5.7,
COCCn1nnnc1C(c1cccs1)N1CCN(c2cc(C)ccc2C)CC1 (stereo unspecified),-0.758,
COc1ccc(-c2nc(NC(=O)c3cc(C(C)(C)C)nn3C)sc2C)cc1,-7.16,
Cc1ccccc1CS(=O)(=O)c1ncc(Cl)c(C(=O)Nc2ccc(F)cc2)n1,-4.75,
CCOC(=O)c1c(-c2ccccc2)csc1NC(=O)CSc1nnnn1C,-6.89,
COc1ccc(NS(=O)(=O)c2ccc(N/N=C(\C)c3ccncc3)c([N+](=O)[O-])c2)cc1,-6.85,
COc1ccc(-c2sc3ccc(N4CCOCC4)cc3c2C#CCO)cc1,-3.71,
O=C(Nc1ccncc1)c1cccc(S(=O)(=O)N2CCc3ccccc32)c1,-2.96,
COc1ccccc1CNc1ncnc2sccc12,1.11,
O=c1cc(-c2ccccc2)nc2c(-c3ccccc3)c(C(F)(F)F)[nH]n12,-4.22,
O=C(COc1ccccc1/C=C1\SC(=S)NC1=O)Nc1ccc(F)cc1,-2.81,
CC1CCC(C(C)C)C(OC(=O)Cn2c(-c3ccccc3)[n+](C)c3ccccc32)C1 (stereo unspecified),2.05,
Clc1cc(Cl)c(OCc2nc(-c3ccccn3)no2)cc1Cl,-4.07,
Cc1cccc(OCCCCc2c(C)n[nH]c2C)c1C,-0.678,
CC(C)(C)c1ccc(C(=O)CC(Sc2ccc(Cl)cc2)C(=O)O)cc1 (stereo unspecified),-1.68,
Cc1nc2ncnn2c(N2CCCC(C(=O)Nc3ccccc3Br)C2)c1C (stereo unspecified),5.02,
Cc1cc(NC(=O)CC(C)C)c(=O)n(Cc2cccc(F)c2)c1,4.18,
COc1ccc(NC(=O)c2ccc(-c3ccccc3)cc2)cc1NS(=O)(=O)c1ccc(F)cc1,-5.28,
Cc1cccc(NC(=O)C2C3CCC4C(CCC32)C4(Cl)Cl)c1 (stereo unspecified),-1.11,
COc1cccc(CN(C)C(=O)c2ccc(Oc3ccccc3)cc2)c1OC,2.59,
Cc1cc(C)c(-c2csc(NC(=O)/C=C/c3cccs3)n2)c(C)c1,-0.163,
N#CC(C#N)=NNc1ccc(S(=O)(=O)N2CCCCC2)cc1,-1.81,
CCOc1ccc(NS(=O)(=O)c2cc(NC(=O)c3cccc(C)c3)ccc2Cl)cc1,3.25,
Cc1cc2cc(CCNC(=O)c3ccc(S(=O)(=O)N4CCCC4)cc3)c(=O)[nH]c2cc1C,-7.69,

SMILES,"activity change, negative = inhibition [%]",Potency
CC[n+]1ccc(/C=C/c2ccc(N(C)C)cc2)c2ccccc21,,26.9 µM (active)
CCc1nnc(NC(=O)c2ccc(Cl)c(S(=O)(=O)N3CCc4ccccc43)c2)s1,-0.247,
CC1CC(C)CN(C(=O)c2ccc3c(=O)n(Cc4ccc5c(c4)OCO5)c(=S)[nH]c3c2)C1 (stereo unspecified),-0.844,
CN(c1ccc(OCC(=O)Nc2nc3ccccc3s2)cc1)S(=O)(=O)c1ccccc1,-12.7,
O=C(CC1S/C(=N/N=C2CCCCCC2)NC1=O)Nc1ccc(Br)cc1F (stereo unspecified),0.642,
Cc1c(Nc2cc(Cl)c3nonc3c2[N+](=O)[O-])c(=O)n(-c2ccccc2)n1C,-9.16,
COCC(C)n1c(COc2ccccc2F)nnc1SCc1c(C)noc1C (stereo unspecified),2.74,
CC(C)Oc1ccc(C(=O)Nc2ccc(Cl)c(S(=O)(=O)Nc3ccc(Cl)cc3)c2)cc1,0.687,
N#Cc1ccc(CN2CCN(C(=O)c3ccc(S(=O)(=O)N4CCCCCC4)cc3)CC2)cc1,-5.72,
N#Cc1c(C(F)(F)F)cc(-c2ccc(Cl)cc2)[nH]c1=O,-0.329,
CC1CCCCN1C(=O)CSCC(=O)Nc1nc(-c2cccs2)cs1 (stereo unspecified),-1.89,
O=C(Nc1nc(-c2cccs2)cs1)c1ccc(S(=O)(=O)N2CCCCC2)cc1,-9.31,
COc1ccc2nc(C)cc(N3CCN(S(=O)(=O)c4ccccc4F)CC3)c2c1,-1.34,
CCOc1cc(/C=C/c2ccc3cccc([N+](=O)[O-])c3n2)ccc1OCC(=O)N(C)C,0.169,
Cn1c2c(c(=O)n(C)c1=O)C(C(F)(F)F)(C(F)(F)F)N=C(c1ccc(Cl)cc1)N2,0.519,
Cc1nn(-c2nc3ccccc3s2)c(N)c1-c1ccccc1,-9.47,
CCOc1ccc2nc(NC(=O)c3ccc(OCC4CCCO4)cc3)sc2c1 (stereo unspecified),-9.31,
O=C(CNc1ccc(C(F)(F)F)cc1)Nc1cccc(S(=O)(=O)N2CCCC2)c1,0.458,
CCCCOc1ccc(/C=N/Nc2cc(N3CCOCC3)nc(C)n2)cc1,-18.4,
CCN(CC)c1ccc2nc3ccccc3[n+](CC)c2c1,,13.5 µM (active)
N#C/C(=N\Nc1ccc(S(=O)(=O)N2CCCCCC2)cc1)C(N)=S,-4.32,
C=CCC1(CC=C)CCCN1C(=O)c1cc(COc2ccc(C)nc2)on1,0.634,
O=C(CN1C(=O)c2ccccc2S1(=O)=O)NCCSCc1cccc(Cl)c1,-1.03,
COc1cc(/C=C(\C#N)c2nc3ccccc3s2)cc([N+](=O)[O-])c1O,-6.23,
CC(C)C(c1nnnn1Cc1ccco1)N1CCN(c2nc3ccccc3s2)CC1 (stereo unspecified),-0.88,
